TrxR1 substrate: is turned over as a substrate by rat TrxR1; O89049; purified TrxR1 substrate turnover, NADPH consumption readout; Potency, µM (titrated, usually from 114 µM), inactives show at the highest dose activity change, negative = substrate turnover; 0.01% of 390,000 active; AID 588456; note: potency is the fitted concentration of half-maximal effect; nearly all actives have a fitted effect of over 50% in size
Target sequence (O89049 whole entry, looked up): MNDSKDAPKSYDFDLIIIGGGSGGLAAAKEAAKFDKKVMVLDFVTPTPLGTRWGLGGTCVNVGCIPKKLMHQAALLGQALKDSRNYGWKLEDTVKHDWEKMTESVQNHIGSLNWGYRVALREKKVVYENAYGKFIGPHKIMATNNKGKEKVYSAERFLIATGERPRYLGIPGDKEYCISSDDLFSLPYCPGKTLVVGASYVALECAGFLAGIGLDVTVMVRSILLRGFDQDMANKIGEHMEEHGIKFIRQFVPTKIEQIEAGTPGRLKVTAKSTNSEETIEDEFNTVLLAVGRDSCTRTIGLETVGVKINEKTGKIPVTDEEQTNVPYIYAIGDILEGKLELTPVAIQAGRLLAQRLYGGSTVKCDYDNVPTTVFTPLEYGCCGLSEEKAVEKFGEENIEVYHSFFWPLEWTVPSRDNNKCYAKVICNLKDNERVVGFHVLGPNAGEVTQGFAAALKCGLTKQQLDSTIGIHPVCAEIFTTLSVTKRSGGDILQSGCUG
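Rat TrxR1, dispensed at 90 nM, was prereduced with 400 uM NADPH (final) for 5 min at ~22 deg C, then incubated with compound 15 min before 400 uM selenite. A first-read NADPH fluorescence drop versus no-compound background flagged substrates.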
TrxR1 inh: inhibitors of rat thioredoxin reductase 1; O89049; 1% of 390,000 active; recombinant rTrxR1, NADPH fluorescence consumption, selenite substrate; Potency, µM (highest dose often 114 µM), without a hit: top-dose activity change, negative = inhibition, hits mostly inhibitors; note: potency is the fitted concentration of half-maximal effect; nearly all actives have a fitted effect of over 65% in size
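Rat TrxR1 (90 nM in the dispensed reagent) was pre-reduced with 400 uM NADPH for 5 min at room temperature, then incubated with compound for 15 min. After 400 uM selenite was added, NADPH fluorescence (Ex 340/Em 450 nm) was followed for 8 min.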
VP16 counter: inhibits Gal4-VP16 luciferase reporter, ROR gamma counter-screen | 3.5% of 310,000 active | Potency, µM (top dose mostly 53.6 µM), inactives show at the highest dose activity, negative = inhibition, hits mostly inhibitors | Drosophila S2 Gal4-VP16 UAS-luciferase, luminescence, 20 h | AID 2546;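 note: Gal4-VP16 expression switched on by copper sulfate through the metallothionein promoter; potency is the fitted concentration of half-maximal effect; nearly all actives have a fitted effect of over 50% in size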
GALK inh: blocks human galactokinase activity; Purified GALK, Kinase-Glo residual ATP luminescence; Potency, µM (top dose mostly 57.5 µM), inactives show at the top dose activity change, negative = inhibition, hits mostly inhibitors; AID 1868; 0.007% of 270,000 active; P51570; note: potency is the fitted concentration of half-maximal effect
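Human GALK (5 nM) with 35 uM ATP and 100 uM galactose in 20 mM HEPES pH 8.0, 5 mM MgCl2, 60 mM NaCl, 1 mM DTT, 0.01% BSA. After 1 h at room temperature, leftover ATP was read by Kinase-Glo Plus luminescence.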
FBPA coupling cs: inhibits coupling enzyme system, counter-screen for aldolase hits; coupling enzyme system counterscreen, AmpLite Red fluorescence; activity change, negative = inhibition, % at 58.2 µM, hits read low; 0.67% of 290,000 active; in the data active = activity change below about -30%
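Coupling enzymes only (glyceraldehyde-3-phosphate) + compound, at 57.5 uM final, 10 min RT; add substrate/coupling/AmpLite Red mix, 20 min RT; fluorescence ex 525/em 598 nm. Actives flag coupling-system interference.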
RORg inh: blocks mouse ROR gamma transcriptional activity; P51450; Drosophila S2 Gal4-RORgamma UAS-luciferase reporter, 20 h; Potency, µM (highest dose often 53.6 µM), without a hit: at the highest dose activity change, negative = inhibition, actives largely listed as inhibitors; 5.4% of 310,000 active; AID 2551; note: potency is the fitted concentration of half-maximal effect; nearly all actives have a fitted effect of over 60% in size
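Luminescence from a UAS-regulated Photinus luciferase reporter in stably transfected Drosophila Schneider cells is measured; decreased signal marks ROR gamma inhibition. Fusion expression is induced by 700 uM copper sulfate for 20 hr.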
Starred values were filed as active, the others as inactive; u = inconclusive; x = not tested or not shown; [ ] = another dose, or the depositor's remark. A selection: hits, their analogues and other compounds. The true share with any hit is near 5.9%. Unless noted, calls come from the whole dose curve; as a rule, active = well fitted curve in the direction sought with a large enough effect; inconclusive = small, poorly fitted or top-dose-only effect, or another doubt; inactive = no such curve, though single readings can be large; an effect the other way counts as inactive or inconclusive. % is set by controls: 0 for no effect and ±100 for the full control effect.

SMILES	TrxR1 substrate	TrxR1 inh	VP16 counter	GALK inh	FBPA coupling cs	RORg inh
O=[N+]([O-])c1ccc(COc2ccc(-c3[nH]ncc3-c3ccccc3)c(O)c2)cc1	-6.5%	-5.4%	5.62µM*	-0.9%	5.1	7.08µM*
Cc1ccc(-c2cc(C(=O)NC3=NCCS3)c3cc(Br)ccc3n2)o1	x	x	14.1µM*	1.1%	6.6	7.94µM*
CSc1cccc(NC(=S)N2CCCN(Cc3cccc(Cl)c3)C2)c1	-0.9%	12.8%	u	-1.4%	-4.5	10µM*
NC(=S)N/N=C/c1ccc(C(F)(F)F)cc1	-1.8%	-8.9%	5.62µM*	0.8%	-0.3	5.01µM*
O=C(Nc1cccc(F)c1)/C(=C/c1ccco1)NC(=O)c1ccco1	-17.3%	44.7µM*	1.0%	-10.7%	x	3.3%
CN1CCN(C(=S)NC(=O)c2ccc(S(=O)(=O)N3CCOCC3)cc2)CC1	-6.8%	-4.8%	u	-0.4%	0.5	10µM*
O=C(COc1ccc(Cl)cc1)NN=C1CCCCCCC1	3.9%[57.1 µM]	20.5%	-15.4%	-2.8%	-0.8	8.91µM*
COc1ccc(CCNC(=O)c2nnn(-c3ccc4c(c3)OCCO4)c2N)cc1OC	-4.9%	-2.3%	u	0.1%	-10.2	-39.1%
O=C1C(Cc2ccc(O)cc2)NC(=S)N1C1CCCCC1 (stereo not drawn)	1.1%	3.9%	-15.7%	5.1%	4.3	7.3%
Cc1ccc(CNC(=O)c2ccc(C#CC(C)(C)O)s2)cc1	1.4%[57.1 µM]	0.5%[57.1 µM]	13.9%	-0.3%	0.0	u
COc1ccc(NC(=S)N2CCCN(Cc3cccc(Cl)c3)C2)cc1	0.9%	12.6%	2.7%[10 µM]	0.9%	-0.4	12.6µM*
COc1ccc(C(NC(=O)/C=C/c2ccco2)c2ccc(OC)cc2)cc1	0.3%	25.1µM*	u	-0.6%	0.5	9.9%
CCOC(=O)c1csc(NC(=O)c2cc3ccccc3o2)n1	10.7%	4.2%	u	1.8%	-2.4	3.16µM*
C#CC[N+]1(CC#Cc2cccc3ccccc23)CCOCC1	11.7%[57.1 µM]	20.1%[57.1 µM]	2.2%	4.3%	2.0	-15.8%
COc1cc(NC(=O)CN2C(=O)c3ccccc3Sc3ccc(C(=O)N4CCOCC4)cc32)cc(OC)c1OC	6.9%	1.4%	-0.4%	0.1%	-10.4	43.6%
CS(=O)(=O)n1nc(OC(=O)c2cc(Br)ccc2Cl)cc1N	-0.1%	6.31µM*	-23.4%	8.0%	-0.8	0.2%
COc1ccc(C2=NN(C(=O)CSc3nnc(-c4ccccc4F)o3)C(c3ccco3)C2)cc1 (stereo not drawn)	-21.4%	u	21.3%	-0.4%	0.9	24.8%
NC(=S)n1[nH]c(-c2ccc([N+](=O)[O-])cc2)c(N=Nc2ccc(Cl)cc2)c1=O	-11.2%	-6.6%	u	5.9%	-1.0	0.398µM*
O=[N+]([O-])c1ccccc1/C=N/Nc1nccnc1Cl	-5.7%	13.2%	0.7%	0.4%	-2.7	17.8%
COCCN1C=C2C(=O)C(C)(OC(=O)CCC(=O)OC)C(=O)C=C2C=C1C1CC1 (stereo not drawn)	-15.1%	6.6%	5.5%	0.1%	-45.4*	1.2%
S=c1[nH]nc(C2CCCCC2)n1/N=C/c1ccc(Cl)cc1	-6.4%	-2.4%	7.94µM*	-2.4%	-2.9	0.355µM*
S=c1[nH]nc(-c2ccc(Br)cc2)n1Cc1ccccc1	-4.7%	-17.9%	5.62µM*	0.7%	6.2	2.24µM*
CCc1cccc(CC)c1NC(=S)/C(=C(\[O-])c1ccc(Cl)s1)[n+]1ccccc1	-5.7%	13.5%	-6.7%	-0.1%	0.2	u
Cc1ccc(C)c(S(=O)(=O)ON2C(=O)c3ccccc3C2=O)c1	24.2%	3.16µM*	11.2µM*	-4.8%	1.6	u
COc1ccc(C(=O)N/N=C(\C)c2ccccn2)cc1OC	10.7%[57.1 µM]	19.2%	0.562µM*	1.3%	-2.4	0.355µM*
SMILES	TrxR1 substrate	TrxR1 inh	VP16 counter	GALK inh	FBPA coupling cs	RORg inh
CCN(CC)C(=O)[C@H]1C[C@H](CC(=O)NC(C)(C)C)C(=O)N2CCc3c([nH]c4cc(CCC(=O)N(C)C)ccc34)[C@]12C	0.6%	15.6%	x	x	x	x
O=[N+]([O-])c1ccc2c(c1)C=CC2	1.7%	12.6µM*	x	x	x	x
COc1cccc(-c2nnc(NC(=O)c3ccc(S(=O)(=O)N4CCOCC4)cc3)o2)c1	-4.7%	0.0%	0.891µM*	-0.5%	4.7	0.501µM*
COC(=O)c1ccccc1NC(=O)CSc1c2c(nc3ccc(Cl)cc13)CCCC2	1.8%	17.6%	x	x	x	x
Cc1ccccc1-c1ccccc1N	-2.2%	2.0%	17.5%	-0.2%	0.3	13.6%
COc1ccccc1C1CCCN1Cc1nc(-c2ccc(C)s2)oc1C (stereo not drawn)	13.4%[57.1 µM]	7.1%[57.1 µM]	-5.8%	-3.2%	-0.7	u
CN1CCN(c2nc(-c3ccccc3O)nc3ccccc23)CC1	0.5%	2.9%	-14.3%	4.4%	1.6	8.91µM*
Cc1cc(NC(=O)C(C)SCC(=O)N(C)CC(=O)Nc2ccc(Br)cc2C)no1 (stereo not drawn)	-8.6%	-0.8%	12.6µM*	7.0%	x	12.6µM*
CS(=O)(=O)Cc1ccc(C(=O)NC(c2ccccc2)c2ccccc2)cc1	-3.7%	12.6%	-11.5%	-5.9%	2.1	8.3%
c1ccc(-c2cn(-c3ccccc3)c3[n+]2CCS3)cc1	-4.4%	3.0%	-14.7%	2.2%	2.5	28.1%
CCn1cc(C2=NC(C(C)C)CO2)c2ccccc21 (stereo not drawn)	-1.7%[57.1 µM]	6.6%[57.1 µM]	u	1.0%	0.1	10µM*
COc1cccc(CNC(=O)CCS(=O)(=O)c2cccc3nonc23)c1	-0.5%	15.8µM*	0.7%	1.7%	0.5	0.5%
Cn1ncc(N=Cc2ccccc2O)c1C(=O)Nc1ccccc1	-6.2%	8.0%[57.1 µM]	12.5%	-5.0%	8.3	14.8%
O=C(Cn1cc(COc2c(F)c(F)cc(F)c2F)nn1)c1ccc(O)cc1	0.2%	50.1µM*	x	x	x	x
O=S(=O)(NCc1ccccc1)c1ccc(Cl)cc1	-3.0%	-2.8%	-10.6%	2.2%	2.5	-9.6%
COc1ccc(N=C2NC(=O)/C(=C/C=C/c3ccccc3)S2)cc1	-4.6%[57.1 µM]	5.7%[57.1 µM]	1.4%	x	-0.9	7.2%
O=C(COc1ncnc2sccc12)NC1CCCCC1	0.6%[57.1 µM]	4.1%[57.1 µM]	x	x	x	x
Cc1ccccc1Nc1c([N+](=O)[O-])cncc1[N+](=O)[O-]	-3.3%	3.2%	u	4.4%	-6.1	u
COc1ccc(-n2nc3cc(C)c(NC(=S)NC(=O)c4ccccc4C)cc3n2)cc1	11.5%	u	u	-0.4%	-0.8	3.16µM*
CCCC(=O)Oc1ccccc1C1SCc2cc(C)c(C)cc2CS1	2.0%	13.6%	12.1%	-1.2%	-1.7	9.0%

Source: PubChem BioAssay (National Center for Advancing Translational Sciences (NCATS))
